Experimental data taken from PubChem BioAssay (Tox21).
Records with an inconclusive call do not appear. The source made the active and inactive calls. Unless noted, calls come from the whole dose curve; as a rule, active = well fitted curve in the direction sought with a large enough effect in the repeat runs; inconclusive = weak or mixed curves; inactive = no such curve, though single readings can be large; an effect the other way counts as inactive or inconclusive.

Tests used:
[1] = qHTS RealTime-Glo MT Cell Viability Assay in HEK293 cells - 8 hour (AID 1224887); note: top concentration of the series differs between compounds; nearly all actives have a fitted effect of over 50% in size
In short: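 Luminescence, which tracks viable cell number through reduction of the prosubstrate to a NanoLuc substrate, was read over continuous 37 C culture. Cells (600/well) were premixed with reagent and rested 5 h before 23 nL of compound in DMSO was pinned.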

[2] = A CellTox Green Cytotoxicity Assay to monitor cytotoxicity in HEK293 cells - 16 hour (AID 1224888); note: nearly all actives have a fitted effect of over 35% in size
In short: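 Fluorescence from a DNA-binding dye excluded by viable cells was measured repeatedly in the same HEK293 wells (600 cells/well) during continuous compound exposure at 37 C. Each assay gives one read point: 0, 8, 16, 24, 32 or 40 h.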

[3] = qHTS RealTime-Glo MT Cell Viability Assay in HepG2 cells - 0 hour (AID 1224889); note: nearly all actives have a fitted effect of over 50% in size
In short: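 Compound treatment began 5 h after plating HepG2 cells (600/well) with NanoLuc luciferase and prosubstrate. Plates stayed at 37 C for 40 h; luminescence was captured at six time points, 0 h through 40 h.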

[4] = A CellTox Green Cytotoxicity Assay to monitor cytotoxicity in HepG2 cells - 8 hour (AID 1224890); note: nearly all actives have a fitted effect of over 45% in size
In short: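 Real-time cytotoxicity: fluorescence of a cell-impermeant cyanine dye binding DNA of dead HepG2 cells, measured repeatedly (0–40 h) during compound exposure at 37 C. Cells seeded 600/well with reagent, dosed after 5 h.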

[5] = qHTS assay to identify small molecule antagonists of the estrogen receptor alpha (ER-alpha) signaling pathway using the BG1 cell line in the presence of 0.1 nM 17-beta-estradiol - cell viability counter screen (AID 1259241); note: nearly all actives have a fitted effect of over 40% in size
In short: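 Estradiol-stimulated (0.1 nM) VM7Luc4E2 cells exposed to compounds 22 hr; viability measured by fluorescence of cleaved CellTiter-Fluor substrate after 30 min.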

[6] = target: Estrogen receptor (Homo sapiens) (UniProt P03372); assay: qHTS assay to identify small molecule antagonists of the estrogen receptor alpha (ER-alpha) signaling pathway using the BG1 cell line in the presence of 0.1 nM 17-beta-estradiol (AID 1259244); note: nearly all actives have a fitted effect of over 50% in size
In short: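 Luciferase luminescence (ONE-Glo, 30 min at room temperature) was read after 22 hr at 37C exposure to compounds plus 17beta-estradiol at 0.1 nM final. Cells were VM7Luc4E2 with endogenous ER-alpha and an ERE-driven luciferase, pre-cultured 5 days in hormone-depleted medium.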

[7] = qHTS assay to identify small molecule HDAC inhibitors (AID 1259364); note: top concentration of the series differs between compounds; nearly all actives have a fitted effect of over 45% in size
In short: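 Luminescence read after 30 min room-temperature HDAC-Glo incubation measures cellular class I/II HDAC activity. Compounds were applied for 2 hr at 37 C to HCT-116 wild-type cells seeded the day before.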

[8] = qHTS assay to identify small molecule HDAC inhibitors - cell viability counter screen (AID 1259365); note: series mostly up to about 92 µM; nearly all actives have a fitted effect of over 50% in size
In short: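 After overnight seeding at 1,500 cells per well, wild-type HCT-116 cultures took up compounds in DMSO for 2hr at 37 C. Viable cell content came from luminescence with CellTiter-Glo.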

[9] = qHTS assay to identify small molecule agonists of the sonic hedgehog signaling (Shh) pathway - cell viability counter screen (AID 1259366); note: nearly all actives have a fitted effect of over 50% in size
In short: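 Same-well cytotoxicity read. Gli1-Luc reporter 3T3 cells; compounds 24hr, 37C/5% CO2; CellTiter-Fluor fluorescence.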

[10] = qHTS assay to identify small molecule antagonists of the sonic hedgehog signaling (Shh) pathway - cell viability counter screen (AID 1259367); note: nearly all actives have a fitted effect of over 55% in size
In short: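 Conditioned medium drove Shh signaling in 3T3 Gli1-Luc cells exposed to compounds at 37C and 5% CO2. Viability was determined from CellTiter-Fluor fluorescence, with reagent incubated 1 hr after 23 hr of treatment.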

[11] = qHTS assay to identify small molecule agonists of the sonic hedgehog signaling (Shh) pathway (AID 1259368; calls by dose curve;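 note: NIH/3T3-derived 3T3Gli1-Luc cells carrying a stable Gli1-driven firefly luciferase reporter; series mostly up to about 92 µM; nearly all actives have a fitted effect of over 15% in size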)
In short: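 Luminescence was read after 30 min at room temperature with luciferase reagent. Before that, 3T3Gli1-Luc cells (NIH/3T3 clone, stable Gli1-Luc reporter; 2,000/well) were exposed to compounds for 24 hr at 37C, 5% CO2, compounds being added 4 hr post-plating.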

[12] = qHTS assay to identify small molecule antagonists of the sonic hedgehog signaling (Shh) pathway (AID 1259369; calls by dose curve; note: nearly all actives have a fitted effect of over 45% in size)
In short: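 Antagonist mode: compound added to 3T3 Gli1-Luc cells followed by conditioned-medium stimulation, 24 h at 37 C, 5% CO2. Inhibition taken as loss of Gli1-driven luciferase luminescence.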

[13] = target: Estrogen receptor beta (Homo sapiens) (UniProt Q92731); assay: qHTS assay to identify small molecule agonists of the estrogen receptor beta (ER-beta) signaling pathway (AID 1259377; active = well fitted activation curve with a large enough effect in the signal ratio in the repeat runs, not every such curve was filed as active; the % refers to the signal ratio)
In short: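 Read-out: beta-lactamase FRET fluorescence. Cell line: ER-beta-UAS-bla HEK293T in 2% charcoal-stripped FBS. Exposure: 16 hr at 37C. Substrate step: 2 h at room temperature.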

[14] = target: Estrogen receptor beta (Homo sapiens) (UniProt Q92731); assay: qHTS assay to identify small molecule antagonists of the estrogen receptor beta (ER-beta) signaling pathway (AID 1259378; active = well fitted inhibition curve with a large enough effect in the signal ratio in the repeat runs, not every such curve was filed as active; the % refers to the signal ratio)
In short: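 ER-beta-UAS-bla HEK293T (GripTite) cells in 2% charcoal-stripped FBS medium were preincubated 6 hr at 37C, dosed with compound, then stimulated with 1 nM E2 (final) for 16 hr; beta-lactamase reporter read by B/G FRET fluorescence after 2 hr substrate loading.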

[15] = qHTS assay to identify small molecule agonists of the androgen receptor (AR) signaling pathway in the presence of an antagonist - cell viability counter screen (AID 1259379);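 note: MDA-kb2 human breast cancer cells carrying an MMTV luciferase reporter; series mostly up to about 92 µM; nearly all actives have a fitted effect of over 25% in size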
In short: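 Cytotoxicity counter-screen run in the same wells as the nilutamide-challenged (3.0 µM final) AR agonist assay in MDA-kb2 cells. Compounds tested at 15 concentrations for 16 h, 37 °C without CO2; CellTiter-Fluor fluorescence read.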

[16] = qHTS assay to identify small molecule agonists of the estrogen receptor beta (ER-beta) signaling pathway - cell viability counter screen (AID 1259380); note: nearly all actives have a fitted effect of over 30% in size
In short: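 Cell viability counter screen: CellTiter-Glo luminescence (30 min, room temperature) measured in the same wells as the beta-lactamase readout, after 16 hr compound exposure at 37C of ER-beta-bla HEK293T cells in 2% charcoal-stripped FBS medium.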

[17] = qHTS assay to identify small molecule phospholipidosis (PLD) inducers (AID 1259344; active = well fitted curve in the direction sought with a large enough effect; an effect the other way counts as inactive or inconclusive)
In short: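 After 4 h attachment on collagen I, HepG2 cells were dosed with compound alongside LipidTOX Red, kept 24 h at 37 C, fixed, and imaged for lamellar phospholipid pits.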

[18] = qHTS assay to identify small molecule antagonists of the androgen receptor (AR) signaling pathway using the MDA cell line in the presence of 0.5 nM R1881 - cell viability counter screen (AID 1259242); note: nearly all actives have a fitted effect of over 45% in size
In short: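 Live-cell protease activity was measured by CellTiter-Fluor fluorescence after 30 min. Before that, MDA-kb2 MMTV-luciferase cells had 16 hr at 37C without CO2, exposed to test compounds and 0.5 nM R1881 final.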

[19] = target: Androgen receptor (Homo sapiens) (UniProt P10275); assay: qHTS assay to identify small molecule antagonists of the androgen receptor (AR) signaling pathway using the MDA cell line in the presence of 0.5 nM R1881 (AID 1259243); note: nearly all actives have a fitted effect of over 50% in size
In short: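 Luminescent reporter readout (ONE-Glo, 30 min, room temperature) after 16 hr co-treatment of MDA-kb2 cells with test compounds and 0.5 nM R1881 final, at 37C without CO2. The MMTV-driven luciferase responds to both AR and GR.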

[20] = target: Androgen receptor (Homo sapiens) (UniProt P10275); assay: qHTS assay to identify small molecule agonists of the androgen receptor (AR) signaling pathway in the presence of an antagonist (AID 1259381; calls by dose curve; note: nearly all actives have a fitted effect of over 15% in size)
In short: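 Agonist-mode confirmation run against 3.0 uM final nilutamide: compounds titrated at 15 concentrations onto MDA-kb2 MMTV-luciferase reporter cells. Luminescence measured with ONE-Glo following 16 hr incubation, 37C, 0% CO2.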

Measured: Potency

Androgen receptor (Homo sapiens), sequence (P10275 whole entry, looked up): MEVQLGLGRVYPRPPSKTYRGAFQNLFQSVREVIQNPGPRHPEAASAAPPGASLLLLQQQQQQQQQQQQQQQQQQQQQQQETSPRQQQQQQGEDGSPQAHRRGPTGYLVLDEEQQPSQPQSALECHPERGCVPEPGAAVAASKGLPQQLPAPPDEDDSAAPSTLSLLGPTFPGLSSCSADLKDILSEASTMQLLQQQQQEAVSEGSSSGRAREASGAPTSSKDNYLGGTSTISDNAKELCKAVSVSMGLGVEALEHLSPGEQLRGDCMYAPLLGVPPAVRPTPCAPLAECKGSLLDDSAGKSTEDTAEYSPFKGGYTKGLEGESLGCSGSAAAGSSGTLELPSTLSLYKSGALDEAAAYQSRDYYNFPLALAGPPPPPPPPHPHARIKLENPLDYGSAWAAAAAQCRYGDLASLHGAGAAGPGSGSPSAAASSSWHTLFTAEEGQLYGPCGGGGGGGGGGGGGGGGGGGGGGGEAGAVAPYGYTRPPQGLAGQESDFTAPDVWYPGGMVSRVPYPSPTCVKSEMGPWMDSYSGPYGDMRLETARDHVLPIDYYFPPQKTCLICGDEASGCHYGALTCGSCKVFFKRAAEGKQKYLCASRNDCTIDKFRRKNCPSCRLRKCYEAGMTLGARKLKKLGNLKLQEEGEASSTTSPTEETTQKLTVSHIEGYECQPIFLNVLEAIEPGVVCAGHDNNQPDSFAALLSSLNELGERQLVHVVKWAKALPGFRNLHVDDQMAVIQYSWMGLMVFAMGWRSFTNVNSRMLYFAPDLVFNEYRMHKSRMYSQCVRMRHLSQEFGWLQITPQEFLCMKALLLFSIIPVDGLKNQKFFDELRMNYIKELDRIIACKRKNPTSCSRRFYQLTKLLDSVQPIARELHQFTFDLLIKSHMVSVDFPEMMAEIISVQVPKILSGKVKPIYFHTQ
Estrogen receptor (Homo sapiens), sequence (P03372 whole entry, looked up): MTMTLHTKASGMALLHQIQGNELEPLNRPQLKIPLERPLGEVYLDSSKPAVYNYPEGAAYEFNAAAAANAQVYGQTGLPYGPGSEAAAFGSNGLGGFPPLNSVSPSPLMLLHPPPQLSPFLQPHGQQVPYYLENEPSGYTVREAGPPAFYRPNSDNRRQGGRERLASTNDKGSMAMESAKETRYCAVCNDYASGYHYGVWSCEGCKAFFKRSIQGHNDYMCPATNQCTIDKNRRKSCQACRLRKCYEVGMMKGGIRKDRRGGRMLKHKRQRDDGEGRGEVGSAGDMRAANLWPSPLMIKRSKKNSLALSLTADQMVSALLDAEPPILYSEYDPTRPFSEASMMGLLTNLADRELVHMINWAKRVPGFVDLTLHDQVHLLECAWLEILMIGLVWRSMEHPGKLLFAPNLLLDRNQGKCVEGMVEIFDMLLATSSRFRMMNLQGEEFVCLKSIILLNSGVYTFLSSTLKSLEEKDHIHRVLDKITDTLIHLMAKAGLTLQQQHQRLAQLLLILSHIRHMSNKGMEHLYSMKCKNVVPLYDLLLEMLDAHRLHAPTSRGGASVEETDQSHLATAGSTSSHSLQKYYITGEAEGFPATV
Estrogen receptor beta (Homo sapiens), sequence (Q92731 whole entry, looked up): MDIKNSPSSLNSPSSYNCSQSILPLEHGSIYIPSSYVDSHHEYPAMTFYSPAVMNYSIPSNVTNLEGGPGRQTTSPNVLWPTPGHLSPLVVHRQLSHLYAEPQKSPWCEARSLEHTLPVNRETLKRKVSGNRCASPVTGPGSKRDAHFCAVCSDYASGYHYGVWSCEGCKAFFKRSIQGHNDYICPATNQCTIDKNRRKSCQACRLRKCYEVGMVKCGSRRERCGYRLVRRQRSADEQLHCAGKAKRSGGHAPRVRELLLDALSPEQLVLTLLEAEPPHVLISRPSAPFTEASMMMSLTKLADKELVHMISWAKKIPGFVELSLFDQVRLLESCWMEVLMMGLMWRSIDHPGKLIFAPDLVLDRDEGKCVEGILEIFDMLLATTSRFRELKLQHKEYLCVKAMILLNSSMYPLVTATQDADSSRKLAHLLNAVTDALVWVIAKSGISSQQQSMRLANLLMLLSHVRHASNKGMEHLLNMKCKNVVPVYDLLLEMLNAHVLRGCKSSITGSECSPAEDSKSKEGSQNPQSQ

CCCCCCCCCCCCCCC(=O)NC(CO)CCCCCCCCCCCCCC (stereo not drawn)
not listed: [17] | [18] | [19] | [20]
inactive: all other assays above

N#CCC(=O)NN
not listed: [13] | [14] | [18] | [19] | [20]
inactive: all other assays above

CCO[Si](CC)(OCC)OCC
not listed: [3] | [17]
inactive: all other assays above

CCCSSCCC
not listed: [3] | [17] | [19] | [20]
inactive: all other assays above

CC(C)OC(=O)OCOP(=O)(CO[C@H](C)Cn1cnc2c(N)ncnc21)OCOC(=O)OC(C)C
not listed: [3] | [19] | [20]
inactive: all other assays above

Cc1ccnc(N)c1
not listed: [6] | [7] | [16] | [17] | [19] | [20]
inactive: all other assays above

Cn1nnc2c(C(N)=O)ncn2c1=O
not listed: [3] | [7] | [19] | [20]
inactive: all other assays above

Nc1nc(-c2ccccc2)c(Br)c(=O)[nH]1
not listed: [4] | [13] | [14] | [18]
inactive: all other assays above

O=C1CCCCO1
not listed: [3] | [16] | [17] | [19] | [20]
inactive: all other assays above

Cn1c(=O)c2[nH]c(Br)nc2n(C)c1=O
not listed: [6] | [7] | [16] | [18] | [19] | [20]
inactive: all other assays above

CCC(=O)CC
not listed: [6] | [13] | [14] | [17] | [18] | [19] | [20]
inactive: all other assays above

CC(=O)CCc1ccc(OC(C)=O)cc1
not listed: [17] | [18] | [19] | [20]
inactive: all other assays above

CC(=O)OC(C)=O
not listed: [6] | [13] | [14] | [17] | [18] | [19] | [20]
inactive: all other assays above

c1ccc(B(c2ccccc2)c2ccccc2)cc1
not listed: [7] | [13] | [14] | [16] | [17] | [18] | [19] | [20]
inactive: all other assays above

CC1(C)Oc2ccc(C#N)cc2[C@@H](N2CCCC2=O)[C@@H]1O
not listed: [3] | [19] | [20]
inactive: all other assays above
